Results on 35 molecules are retold here after PubChem BioAssay (NCATS).

Inconclusive results are not listed. A call without a number means that no potency is given here. The source made the active and inactive calls. Calls follow the shape of the dose curve; as a rule, active = well fitted curve in the direction sought with a large enough effect; inconclusive = small, poorly fitted or top-dose-only effect, or another doubt; inactive = no such curve, though single readings can be large; an effect the other way counts as inactive or inconclusive. Residues, ends and D or L forms follow the SMILES beside them. *: point of attachment. Cbz = O=C(OCc1ccccc1)*

Sequence of Calcium and integrin-binding protein 1 (Homo sapiens) (Q99828 whole entry, looked up): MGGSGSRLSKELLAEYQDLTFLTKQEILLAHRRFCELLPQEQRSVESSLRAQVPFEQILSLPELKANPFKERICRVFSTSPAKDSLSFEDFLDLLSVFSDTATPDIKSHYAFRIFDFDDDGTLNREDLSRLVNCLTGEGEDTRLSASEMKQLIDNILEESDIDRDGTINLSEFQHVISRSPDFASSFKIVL

The target of one test is Calcium and integrin-binding protein 1 (Homo sapiens) (UniProt Q99828). Nature of the test: Validation qHTS for Identification of Calcium Integrin Binding protein 1 (CIB1) Competitor (AID 1508618). The following applies: CIB1-GST / FITC-alphaIIb peptide fluorescence polarization; series mostly up to 114 µM. The method in brief:
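In this qHTS validation, the LOPAC set (up to 114 uM) was tested for blocking CIB1 binding to a fluorescein-tagged alphaIIb peptide, with FP detection at 480/540 nm.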
Take `Cc1ccc2c(c1)C(N1CCN(C)CC1)=Nc1cccnc1N2`: the Potency entry is “inactive”.
The same measure, in the same setting: the entry for `CC(/C=C/c1cccc(Oc2ccc(F)cc2)c1)N(O)C(N)=O` (stereo unspecified) is “inactive”; for `O=C1C2C=CC=CC2=NC(=S)N1CCN1CCC(=C(c2ccc(F)cc2)c2ccc(F)cc2)CC1` (stereo unspecified) it is “inactive”; for `CCCCCCC(=O)OC1CC(C)(C)NC(C)(C)C1` it is “inactive”.
Same read-out and setting: the same measure for `CC(=O)NCCc1c[nH]c2ccc(O)cc12`: “inactive”.
On the same count and under the same terms, the entry for `COC(=O)[C@H](NC(=O)c1cc(-c2ccccc2)nc2ccccc12)c1ccccc1` is “inactive”; for `Oc1cc(O)c2c(c1)O[C@H](c1ccc(O)c(O)c1)[C@@H](O)C2` it is “inactive”.
Turning to `O=C(O)c1cc2cc(F)ccc2[nH]1`, the Potency entry was “inactive”.
Still for that read-out and setting: the same measure for `NC1CCN(O)C1=O` (stereo unspecified): “inactive”; for `C=C(C)C1CC=C(C(=O)O)CC1` (stereo unspecified): “inactive”.
Consider `Cn1cc(C(F)(F)F)nc1-c1ccc(OCC(O)CNCCOc2ccc(O)c(C(N)=O)c2)cc1` (stereo unspecified), for which the Potency entry was “inactive”.
On the same count and under the same terms, the same measure for `COc1ccc(CCn2nnnc2C2(c3ccc(C)cc3)CC2)cc1`: “inactive”.
Regarding `CC(C)[C@H](NC(=O)OCc1ccccc1)C(=O)N[C@H](C=O)Cc1ccccc1` (Cbz-Val-Phe-aldehyde), the Potency entry was “inactive”.
Consider `O=c1ccc2c(OCCCCc3ccccc3)c3ccoc3cc2o1`, for which the Potency entry is “inactive”.
As to `OCC1NCC(O)C(O)C1O` (stereo unspecified), the Potency entry was “inactive”.
In the case of `N[C@@H](CCCC(=O)O)C(=O)O`, the Potency result is “inactive”.
Same read-out and setting: the same measure for `NC(N)=NC(N)=Nc1ccccc1`: “inactive”; for `CC1=C(/C=C/C(C)=C/C=C/C(C)=C\C(=O)O)C(C)(C)CCC1`: “inactive”.
For the molecule `NC1C=CC=C(C(=O)O)C1` (stereo unspecified), the Potency result was “inactive”.
Consider `N[C@@H](CS(=O)O)C(=O)O`, for which the Potency result is “inactive”.
For the molecule `Cc1nc(N=Nc2ccc(S(=O)(=O)O)cc2S(=O)(=O)O)c(COP(=O)(O)O)c(C=O)c1O`, the Potency result was “inactive”.
Take `COc1cccc(OC)c1OCCNCC1CSc2ccccc2O1` (stereo unspecified): the Potency result was “inactive”.
Turning to `C[C@H]1CC2C3CCC4=CC(=O)C=C[C@]4(C)[C@@]3(Cl)[C@@H](O)C[C@]2(C)[C@@]1(O)C(=O)CO` (stereo partly specified), the Potency result was “inactive”.
Still for that read-out and setting: the entry for `O=C(O)c1ccccc1Nc1ccccc1` is “inactive”; for `O=C(O)CCC(=O)N1CCCC1C(=O)O` (stereo unspecified) it is “inactive”; for `COc1cc(CNC(=O)CCCCCCC(C)C)ccc1O` it is “inactive”.
`O=C(O)Cc1ccc(O)c(O)c1`: the Potency result is “inactive”.
Take `Nn1nnc2ccccc21`: the Potency result is “inactive”.
Consider `COc1cc(/C=C(\C#N)C(=O)c2ccc(O)c(O)c2)cc(I)c1O`, for which the Potency entry was “inactive”.
Consider `O=C(O)Cc1c[nH]c2ccc(O)cc12`, for which the Potency entry was “inactive”.
Still for that read-out and setting: the same measure for `CCCC(=O)NCCc1c2n(c3ccc(OC)cc13)CCCc1ccccc1-2`: “inactive”.
`Oc1ccc(Cn2cc[nH]c2=S)cc1`: the Potency result was “inactive”.
Same read-out and setting: the same measure for `NCCC1CCCC(CCN)N1` (stereo unspecified): “inactive”.
The same measure, in the same setting: the same measure for `c1ccc2nc(C3=NCCN3)ccc2c1`: “inactive”; for `N#CC(C#N)=C(N)/C(C#N)=C/c1ccc(O)cc1`: “inactive”.

System in a further test: not listed separately
Nature of the test: Counterscreen qHTS for small molecule stabilizers of the endoplasmic reticulum resident proteome: GLuc-NoTag assay (AID 1508627). The following applies: Gaussia luciferase NoTag secretion counterscreen, luminescence, thapsigargin 100 nM for final 4 h; series mostly up to 76.4 µM. Put shortly: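 SH-SY5Y cells stably expressing constitutively secreted GLuc without SERCaMP tag, exposed to compound for 19 hr, then to 100 nM thapsigargin for 4 hr at 37C. Medium luciferase was read by coelenterazine luminescence without lysis.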
As for `NC(N)=NC(N)=Nc1ccccc1`, the Potency entry was “inactive”.
On the same count and under the same terms, the entry for `Cc1nc(N=Nc2ccc(S(=O)(=O)O)cc2S(=O)(=O)O)c(COP(=O)(O)O)c(C=O)c1O` is “inactive”.
On the same count and under the same terms, the same measure for `O=C(O)CCC(=O)N1CCCC1C(=O)O` (stereo unspecified): “inactive”.

System in a further test: not listed separately
Nature of the test: Confirmatory qHTS for small molecule stabilizers of the endoplasmic reticulum resident proteome: Secreted ER Calcium Modulated Protein (SERCaMP) assay (AID 1508628). Also: nearly all actives have a fitted effect of over 40% in size. The following applies: SERCaMP secreted luciferase ER calcium/proteostasis reporter; series mostly up to 76.3 µM. The method in brief: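 SH-SY5Y cells stably expressing GLuc-SERCaMP, treated 16 h with compound (primary 1.53, 7.67, 38.3 uM; confirmation 11 concentrations, up to 76.6 uM), then 100 nM thapsigargin for 4 h. Secreted Gaussia luciferase in medium read by coelenterazine luminescence.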
In the case of `NC(N)=NC(N)=Nc1ccccc1`, the Potency result was “inactive”.
Same read-out and setting: the same measure for `Cc1nc(N=Nc2ccc(S(=O)(=O)O)cc2S(=O)(=O)O)c(COP(=O)(O)O)c(C=O)c1O`: “inactive”.
The same measure, in the same setting: the same measure for `O=C(O)CCC(=O)N1CCCC1C(=O)O` (stereo unspecified): “inactive”.

System in the next test: not listed separately
Briefly: Primary qHTS for small molecule stabilizers of the endoplasmic reticulum resident proteome: Secreted ER Calcium Modulated Protein (SERCaMP) assay (AID 1508630). Also: potency is read from the fitted curve at half-maximal effect. The following applies: SH-SY5Y GLuc-SERCaMP (Gaussia luciferase released on ER calcium loss) secretion, thapsigargin, luminescence; series mostly up to 38.4 µM. Put shortly:
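GLuc-SERCaMP-expressing SH-SY5Y cells, pretreated 16 h with compound, are challenged with thapsigargin to empty ER calcium stores; after 4 h, coelenterazine is added directly to the medium and luminescence is imaged.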
Regarding `CC(/C=C/c1cccc(Oc2ccc(F)cc2)c1)N(O)C(N)=O` (stereo unspecified), the Potency entry is “inactive”.
Same read-out and setting: the same measure for `O=C1C2C=CC=CC2=NC(=S)N1CCN1CCC(=C(c2ccc(F)cc2)c2ccc(F)cc2)CC1` (stereo unspecified): “inactive”.
Still for that read-out and setting: the same measure for `CCCCCCC(=O)OC1CC(C)(C)NC(C)(C)C1`: “inactive”.
For the molecule `CC(=O)NCCc1c[nH]c2ccc(O)cc12`, the Potency entry is “inactive”.
Still for that read-out and setting: the entry for `COC(=O)[C@H](NC(=O)c1cc(-c2ccccc2)nc2ccccc12)c1ccccc1` is “inactive”; for `Oc1cc(O)c2c(c1)O[C@H](c1ccc(O)c(O)c1)[C@@H](O)C2` it is “inactive”; for `O=C(O)c1cc2cc(F)ccc2[nH]1` it is “inactive”.
Same read-out and setting: the same measure for `C=C(C)C1CC=C(C(=O)O)CC1` (stereo unspecified): “inactive”; for `Cn1cc(C(F)(F)F)nc1-c1ccc(OCC(O)CNCCOc2ccc(O)c(C(N)=O)c2)cc1` (stereo unspecified): “inactive”; for `COc1ccc(CCn2nnnc2C2(c3ccc(C)cc3)CC2)cc1`: “inactive”.
Still for that read-out and setting: the same measure for `CC(C)[C@H](NC(=O)OCc1ccccc1)C(=O)N[C@H](C=O)Cc1ccccc1` (Cbz-Val-Phe-aldehyde): “inactive”; for `O=c1ccc2c(OCCCCc3ccccc3)c3ccoc3cc2o1`: “inactive”.
As to `OCC1NCC(O)C(O)C1O` (stereo unspecified), the Potency result was “inactive”.
For the molecule `N[C@@H](CCCC(=O)O)C(=O)O`, the Potency result was “inactive”.
Still for that read-out and setting: the same measure for `NC(N)=NC(N)=Nc1ccccc1`: “inactive”; for `CC1=C(/C=C/C(C)=C/C=C/C(C)=C\C(=O)O)C(C)(C)CCC1`: “inactive”.
Turning to `NC1C=CC=C(C(=O)O)C1` (stereo unspecified), the Potency entry was “inactive”.
Same read-out and setting: the same measure for `N[C@@H](CS(=O)O)C(=O)O`: “inactive”.
On the same count and under the same terms, the entry for `Cc1nc(N=Nc2ccc(S(=O)(=O)O)cc2S(=O)(=O)O)c(COP(=O)(O)O)c(C=O)c1O` is “inactive”; for `COc1cccc(OC)c1OCCNCC1CSc2ccccc2O1` (stereo unspecified) it is “inactive”.
As to `C[C@H]1CC2C3CCC4=CC(=O)C=C[C@]4(C)[C@@]3(Cl)[C@@H](O)C[C@]2(C)[C@@]1(O)C(=O)CO` (stereo partly specified), the Potency entry was “inactive”.
The same measure, in the same setting: the entry for `O=C(O)c1ccccc1Nc1ccccc1` is “inactive”.
Same read-out and setting: the entry for `COc1cc(CNC(=O)CCCCCCC(C)C)ccc1O` is “inactive”; for `O=C(O)Cc1ccc(O)c(O)c1` it is “inactive”.
Same read-out and setting: the entry for `Nn1nnc2ccccc21` is “inactive”; for `COc1cc(/C=C(\C#N)C(=O)c2ccc(O)c(O)c2)cc(I)c1O` it is 11.2 µM (active).
Turning to `Oc1ccc(Cn2cc[nH]c2=S)cc1`, the Potency entry is “inactive”.
Same read-out and setting: the same measure for `NCCC1CCCC(CCN)N1` (stereo unspecified): “inactive”; for `c1ccc2nc(C3=NCCN3)ccc2c1`: “inactive”.
On the same count and under the same terms, the same measure for `N#CC(C#N)=C(N)/C(C#N)=C/c1ccc(O)cc1`: “inactive”.
